Shown are actives, neighbours in structure and some others; about 14% of the full set was active somewhere.
Pf growth 96h: Primary qHTS for delayed death inhibitors of the malarial parasite plastid, 96 hour incubation. P. falciparum luciferase reporter growth, 96 h. Potency, µM (doses to about 28.7 µM), for the others: at the top dose activity change, negative = inhibition, most hits filed as inhibitors. 6.9% of 320,000 active; note: potency is the fitted concentration of half-maximal effect
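Two-generation exposure (96 h) targets delayed-death phenotype. Reporter parasites carrying integrated firefly luciferase, in red cells at 2% hematocrit and 0.05% parasitemia final, kept at 37 C, 5% CO2; luminescence loss indicates inhibition.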
Marburg entry inh: qHTS for inhibitors of binding or entry into cells for Marburg Virus. Marburg virus pseudotyped entry inhibition, cell reporter. Potency, µM (titrated, usually from 37.8 µM), without a hit: top-dose activity change, negative = inhibition, actives largely listed as inhibitors. 1.8% of 300,000 active. AID 540276, 2011; calls by dose curve; tested in HEK293 cells; note: potency is the fitted concentration of half-maximal effect
HCV inhibitor: qHTS Assay for Inhibitors of Hepatitis C Virus (HCV); Huh7.5.1 HCVcc-Cre infection, luciferase reporter, 44 h; Potency, µM (doses to about 41.8 µM), without a hit: at the top dose activity change, negative = inhibition, usual class: inhibitors; 3.4% of 340,000 active; note: potency is the fitted concentration of half-maximal effect
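Seed cells (1,000/well) for 4 h; treat with compound and infect with HCVcc-Cre, moi about 0.5. Incubate 44 h, then detect luciferase activity.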
Pf growth 48h: Primary qHTS for delayed death inhibitors of the malarial parasite plastid, 48 hour incubation. P. falciparum luciferase growth in erythrocytes, 48 h. Potency, µM (top dose mostly 28.7 µM), without a hit: at the highest dose activity change, negative = inhibition, hits mostly inhibitors. 5.9% of 310,000 active. AID 504832, 2011; note: potency is the fitted concentration of half-maximal effect
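Luminescence readout; reporter = integrated firefly luciferase in P. falciparum. RBC culture at 2% hematocrit, 0.1% parasitemia final, 37 C/5% CO2; decreased signal taken as growth inhibition.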
LASV entry inh: qHTS for Inhibitors of binding or entry into cells for Lassa Virus; Lassa virus pseudotype entry inhibition, cell reporter; Potency, µM (doses to about 37.9 µM), for the others: at the top dose activity change, negative = inhibition, hits mostly inhibitors; 1.2% of 300,000 active; AID 540256, 2011; calls by dose curve; tested in HEK293 cells; note: potency is the fitted concentration of half-maximal effect; nearly all actives have a fitted effect of over 50% in size
HCMV antiviral: qHTS Assay for inhibitors of the human cytomegalovirus (HCMV); 4.5% of 410,000 active; activity change, negative = inhibition, % at 57.5 µM; AID 1259415, 2018; HFF cells, HCMV-luciferase reporter, 72 h; active compounds read low; in the data active = activity change below about -60%; inconclusive = no clear call, values can overlap the other calls; inactive = above about -39%
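Human foreskin fibroblasts infected with luciferase-reporter HCMV at MOI 1 PFU/cell, compounds at two doses. Luciferase measured 72 h post infection; normalized to buffer-only basal and Salinomycin (10uM) controls.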
* hit, by the source's call; [ ] = remark or other dose. Unless noted, calls come from the whole dose curve; as a rule, active = well fitted inhibition curve with a large enough effect; inconclusive = small, poorly fitted or top-dose-only effect, or another doubt; inactive = no such curve, though single readings can be large or run the other way. % is set by controls: 0 for no effect and ±100 for the full control effect.

FC(F)(F)c1cccc(Cc2noc(CN3CCCC(OCc4ccccn4)C3)n2)c1 (stereo not drawn) was read as Pf growth 96h 15µM*, Marburg entry inh 17%, HCV inhibitor 13%, Pf growth 48h -3%, LASV entry inh 0% and HCMV antiviral 10.
`CCN(CC)C(=O)c1sc2c(c1C)c(=O)n(-c1ccc(C)c(C)c1)c(=O)n2Cc1cc(=O)n2c(C)cccc2n1` gave LASV entry inh 11%[46.1 µM] and HCMV antiviral 19.
For Cc1c(C(=O)NCc2ccc(Cl)cc2)sc2nc3n(c(=O)c12)CCCCC3 the results were LASV entry inh 12%[46.1 µM] and HCMV antiviral -20.
For O=C(Nc1cccnc1)c1ccc(S(=O)(=O)c2ccc(Cl)cc2)cc1 the results were Pf growth 96h 76%, Marburg entry inh inconclusive, HCV inhibitor inconclusive, Pf growth 48h inconclusive, LASV entry inh inconclusive and HCMV antiviral -86*.
For Cc1nn(Cc2ccc(Cl)cc2Cl)c(C)c1NC(=O)c1nn(C)cc1Cl the results were Pf growth 96h inconclusive, Marburg entry inh inconclusive, HCV inhibitor inconclusive, Pf growth 48h -4%, LASV entry inh -24% and HCMV antiviral -21.
Screening CCN1CCN(Cc2ccc(NC(=O)c3cc(NC(=O)c4cncc(-c5cccs5)c4)cc(OC)c3)cc2C(F)(F)F)CC1 returned Pf growth 96h inconclusive, HCV inhibitor inconclusive, Pf growth 48h inconclusive and HCMV antiviral -102*.
`CCN(CC)CCNC(=O)c1ccc2c(c1)NC(=O)C(CS(=O)(=O)Cc1cccc(Br)c1)N2` (stereo not drawn) gave LASV entry inh 0%[46.1 µM] and HCMV antiviral -2.
Screening COc1ccc(/C=C/C(=O)c2c(O)ccc3c(C)cc(=O)oc23)cc1 returned Pf growth 96h inactive, HCV inhibitor inconclusive, Pf growth 48h 10µM* and HCMV antiviral -78*.
Screening CCOC(=O)[C@H]1[C@H]2COc3ccc(Br)cc3[C@@H]2N2C(=O)c3cc(OC)c(OC)cc3NC(=O)[C@@]12C returned Pf growth 96h inconclusive, HCV inhibitor inconclusive, Pf growth 48h 9.3µM* and HCMV antiviral -19.
CCOc1ccc(CN(C)C(=O)[C@H](Cc2ccccc2)NC(=O)OCc2ccccc2)cc1OC was read as Pf growth 96h inconclusive, Marburg entry inh 4.5µM*, HCV inhibitor inconclusive, Pf growth 48h inconclusive, LASV entry inh 8.9µM* and HCMV antiviral -13.
For CCCCCCCCCCCCCCCCCC[N+](C)(C)CCC[Si](OC)(OC)OC the results were Pf growth 96h -2% and Pf growth 48h -12%.
COc1ccc(-c2csc(/C(C#N)=C\c3ccc(OC)c([N+](=O)[O-])c3)n2)cc1 was read as Pf growth 96h -2%, Marburg entry inh 17%, HCV inhibitor -24%, Pf growth 48h -8%, LASV entry inh -1% and HCMV antiviral inconclusive.
`Cc1cccc(N2CCN(C(=O)C(C)n3nc(C)n4c(cc5occc54)c3=O)CC2)c1C` (stereo not drawn) gave Pf growth 96h -21%, Marburg entry inh inconclusive, HCV inhibitor 10µM*, LASV entry inh 3%[46.1 µM] and HCMV antiviral 7.
For CSc1nnc2c(n1)[nH]c1c(C)cccc12 the results were Pf growth 96h 5.2µM*, Marburg entry inh 3%, HCV inhibitor -18%, Pf growth 48h 8.3µM*, LASV entry inh -2% and HCMV antiviral 10.
`COc1ccc(-c2cn[nH]c2-c2ccc(OCc3ccccc3F)cc2O)cc1OC` gave Pf growth 96h inconclusive, HCV inhibitor 11µM*, Pf growth 48h inconclusive and HCMV antiviral -61*.
For O=C(NC1CCCCC1)C(c1ccc(C(F)(F)F)cc1)n1c(=O)c(-c2ccco2)nc2ccccc21 (stereo not drawn) the results were HCMV antiviral -19.
CN(C)S(=O)(=O)c1ccc2c(c1)c(=O)c(C(=O)N1CCOCC1)cn2C was read as Pf growth 96h 117%, Marburg entry inh 1%, HCV inhibitor -1% and HCMV antiviral -3.
Screening CC1CCCCC12NC(=O)N(CC(=O)Nc1cccc(S(=O)(=O)N3CCCCC3)c1)C2=O (stereo not drawn) returned Pf growth 96h inconclusive, HCV inhibitor inconclusive, Pf growth 48h inconclusive and HCMV antiviral 47.
For Cc1ccc(C=CC2=C[C@]3(C)C[C@]2(C)[C@H](c2ccc(C)cc2)CC3=O)cc1 the results were Marburg entry inh -4%[14.2 µM].
Screening CC(=O)N1c2ccccc2C(=O)OC1c1cccnc1 (stereo not drawn) returned Pf growth 96h 33%, Marburg entry inh 10%, HCV inhibitor 1%, Pf growth 48h inconclusive, LASV entry inh 0% and HCMV antiviral 1.
For CO/N=C/c1ccc(Sc2ccc(C)cc2)c([N+](=O)[O-])c1 the results were Marburg entry inh -18%, HCV inhibitor inconclusive, Pf growth 48h 4%, LASV entry inh inconclusive and HCMV antiviral -14.
For O=c1[nH]c2cc3c(cc2cc1CN(Cc1nnnn1CC1CCCO1)C1CCCC1)OCO3 (stereo not drawn) the results were Pf growth 96h 10µM*, Marburg entry inh -1%, HCV inhibitor 13%, Pf growth 48h 32%, LASV entry inh -1% and HCMV antiviral -11.
COc1ccccc1NS(=O)(=O)c1cc(NC(=O)Cc2n[nH]c(=O)c3ccccc23)ccc1Cl was read as Marburg entry inh inconclusive, HCV inhibitor 3.2µM*, LASV entry inh inconclusive and HCMV antiviral 16.
`COc1ncnc2sc(-c3ccccc3)cc12` gave Pf growth 96h 17%, Marburg entry inh -1%, HCV inhibitor inconclusive, Pf growth 48h 179%, LASV entry inh 5% and HCMV antiviral 31.
COCCn1nnnc1CN(Cc1cc2cc(OC)c(OC)cc2[nH]c1=O)C1CCCC1 was read as Marburg entry inh 3%, HCV inhibitor -2%, Pf growth 48h 0%, LASV entry inh -9% and HCMV antiviral -20.
`Cc1ccccc1CNC(=O)c1ccc2sc([C@H]3C[C@H](O)[C@@H](CO)O3)nc2c1` gave HCMV antiviral 68.
For CN1OC[C@@H]2CN(Cc3ccccc3)[C@H](c3cccc(-c4ccc(C#N)cc4)c3)C[C@@H]21 the results were HCV inhibitor -10%[8.37 µM] and HCMV antiviral 22.
CCOC(=O)c1sc(=S)n(-c2ccccc2Cl)c1SC was read as Pf growth 96h 2.6µM*, Marburg entry inh 2%, HCV inhibitor -18%, Pf growth 48h 13µM*, LASV entry inh 1% and HCMV antiviral 47.
Screening CC(C)(C)c1ccc(CSc2ccc(S(=O)(=O)N3CCOCC3)cn2)cc1 returned Pf growth 96h inconclusive, HCV inhibitor 10µM*, Pf growth 48h 10µM* and HCMV antiviral inconclusive.
CN(Cc1cn(-c2ccccc2)nc1-c1ccc2c(c1)OCO2)Cc1nccn1C was read as Pf growth 96h 10%, HCV inhibitor inconclusive, Pf growth 48h 12µM* and HCMV antiviral -28.

High-throughput results (PubChem BioAssay)
